Experiment [1] can be described thus: inhibitors of TNFa-induced NFkB p65 translocation, primary screen, imaging, HUVEC, MLSMR starter and 10KST1 sets (AID 438;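 active = inhibition above 20% together with a positive visual image hit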;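 also: compound added about 3h40 before a 20 min TNFalpha stimulation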;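 as to inhibition: signal is the nuclear over cytoplasmic p65 intensity ratio per well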). As to conditions: HUVEC TNFa-induced p65 nuclear translocation; cell count: measured here: nuclei count (cytotoxicity indicator), at 2.08 µM; inhibition: at 2 µM, stronger effect = higher value, 0% TNFa-plus-vehicle, 100% no-TNFa wells.
Experiment [2] in a line: inhibitors of mutant huntingtin aggregation, primary screen, imaging, exon1htt(103Q)mCFP cells, high-content imaging (AID 483;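 active = visual image review flags a hit and inhibition of aggregation exceeds 20%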;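 also: compound exposure lasted 3 days before fixation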;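 as to nuclei count: percent of the per-plate median nuclei count of sample wells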). As to conditions: exon1htt(103Q)mCFP cell line, aggregate imaging, at 2 µM; inhibition of aggregation: stronger effect = higher value; nuclei count: measured here: cell count, toxicity.
Experiment [3] is described as follows: inhibitors of E-selectin induction by TNFa, primary screen, imaging, HUVEC, immunofluorescence, MLSMR starter and 10KST1 sets (AID 487;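 active = visually confirmed hit in the image check and inhibition above 20%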;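 as to inhibition: signal is fraction of cell area covered by stained E-selectin grains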;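 as to nuclei count: 100% = median nuclei count of all wells on the same plate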). As to conditions: HUVEC TNFalpha-induced E-selectin immunofluorescence imaging, at 2 µM; inhibition: stronger effect = higher value; nuclei count: measured here: cell number, toxicity.
Experiment [4] addresses Voltage-gated potassium channel subunit beta-2 (Rattus norvegicus) (UniProt P62483). Description: KvBeta enzyme negative modulators, primary screen, biochemical, NADPH fluorescence (AID 622;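 active = fluorescence slope higher than the sample average by over 3 SD, cut at about -0.22 in these data, passing the limit was not always enough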;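 also: slope of raw intensity against log time taken from 70 to 1610 s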). As to conditions: recombinant KvBeta, 4-cyanobenzaldehyde reduction, at 10 µM, stronger effect = higher value.
Experiment [5] shares this target. Description: KvBeta positive modulators, primary screen, biochemical, NADPH fluorescence (AID 623;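 active = NADPH fluorescence slope more negative than the mean of all samples by about 3 SD, 99.7% confidence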;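 also: fluorescence intensity change per second fitted from 20 to 320 s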). As to conditions: Recombinant KvBeta, NADPH fluorescence decrease slope, 10 min; at 10 µM; stronger effect = lower value.
Experiment [6] deals with Alpha-2C adrenergic receptor (Homo sapiens) (UniProt P18825). The experiment in a line: modulators of alpha2C/GIRK thallium flux, primary screen, cell-based, HEK293 alpha2C/GIRK1/2 (AID 624;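 active = fluorescence slope after compound addition differing from the mean of all screened samples at 99.7% confidence, in either direction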;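 also: slope of fluorescence ratio to pre-addition baseline per second over 15 to 24 s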). As to conditions: thallium flux BTC fluorescence, at 10 µM, actives lie on both sides.
Experiment [7] in a line: inhibitors of Sendai virus-induced IRF3 signaling, primary screen, TLR/RLR signaling modifier project, cell-based, Sendai virus stimulus, luciferase, 10K MLSCN set (AID 602276).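 Also: firefly luciferase from ISG56 promoter only with Renilla not read in this screen; 0% = Sendai virus plus DMSO and 100% = medium plus DMSO without virus.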 Particulars: HEK293 RL24 IRF3 luciferase reporter, at 10 µM, stronger effect = higher value. Background: Reporter assays use an easily measured gene product as a stand-in for the process of interest.
The nature of experiment [8]: inhibitors of poly I:C-induced TLR3 signaling, primary screen, cell-based, poly I:C stimulus, luciferase, 10K MLSCN set (AID 602277;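 active = inhibition of the reporter signal at or above 50%; inactive = inhibition below 50%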). As to conditions: HEK293-TLR3 RL24 IRF3 luciferase reporter, at 10 µM, stronger effect = higher value.

The source made the active and inactive calls.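 The calls were made as follows, unless noted: active = inhibition at or above 50% at 10 µM; inactive = inhibition below 50%.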

Sequence of Alpha-2C adrenergic receptor (Homo sapiens) (P18825 whole entry, looked up): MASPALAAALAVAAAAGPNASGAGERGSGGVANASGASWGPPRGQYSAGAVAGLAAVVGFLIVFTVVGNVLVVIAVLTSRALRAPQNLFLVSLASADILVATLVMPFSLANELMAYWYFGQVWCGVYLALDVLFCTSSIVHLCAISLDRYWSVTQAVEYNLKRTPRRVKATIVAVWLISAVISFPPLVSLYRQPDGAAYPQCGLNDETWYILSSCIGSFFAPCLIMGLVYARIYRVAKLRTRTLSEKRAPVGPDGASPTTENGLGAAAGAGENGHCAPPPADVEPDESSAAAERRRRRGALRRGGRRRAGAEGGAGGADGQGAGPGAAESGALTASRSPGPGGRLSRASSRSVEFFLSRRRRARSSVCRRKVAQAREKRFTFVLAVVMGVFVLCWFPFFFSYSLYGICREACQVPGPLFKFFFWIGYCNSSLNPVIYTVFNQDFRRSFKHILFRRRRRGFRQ
Sequence of Voltage-gated potassium channel subunit beta-2 (Rattus norvegicus) (P62483 whole entry, looked up): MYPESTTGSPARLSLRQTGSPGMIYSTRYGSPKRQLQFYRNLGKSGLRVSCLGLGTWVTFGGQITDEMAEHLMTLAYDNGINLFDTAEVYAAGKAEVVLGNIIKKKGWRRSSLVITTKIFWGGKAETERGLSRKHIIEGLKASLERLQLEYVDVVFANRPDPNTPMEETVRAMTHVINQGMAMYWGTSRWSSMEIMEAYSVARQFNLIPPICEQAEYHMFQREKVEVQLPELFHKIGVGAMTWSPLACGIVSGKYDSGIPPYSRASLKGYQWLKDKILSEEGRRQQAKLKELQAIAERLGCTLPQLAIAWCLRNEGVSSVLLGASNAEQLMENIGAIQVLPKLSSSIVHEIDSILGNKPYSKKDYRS

A word on the inhibition: it is the relative decrease from the control value, in per cent. On to `CC1(C)OC(=O)N(c2cccnc2)C1(C)O` (centres undefined), for which the cell count in experiment [1] is 597. For the same compound, the inhibition in experiment [1] was 8.1% (inactive); in experiment [3], 41.8% (inactive); in experiment [7], 13.3% (inactive); in experiment [8], 19.9% (inactive). Besides, in experiment [2], the inhibition of aggregation is -2.8% (inactive). Further, the results for the nuclei count in experiment [2] and in experiment [3] were 101% and 104%, respectively. Besides, in experiment [4], the fluorescence slope was -0.401 (inactive). Further, the NADPH fluorescence slope in experiment [5] is -2.3e-05 (inactive). Also, the slope in experiment [6] was 0.00628 (inactive).

`COc1cc(C2c3c(n[nH]c3C)C(=O)N2c2ccc(C)cc2)ccc1O` (centres undefined): the cell count in experiment [1] was found to be 335. Also, the inhibition in experiment [1] is -8.1% (inactive); in experiment [3], -34.1% (inactive); in experiment [7], 3.65% (inactive); in experiment [8], -2.36% (inactive). The inhibition of aggregation in experiment [2] was -6% (inactive). The nuclei count worked out at 86.3% in experiment [2] and 112% in experiment [3]. Moreover, the fluorescence slope in experiment [4] is -0.586 (inactive). Also, the NADPH fluorescence slope in experiment [5] is -2.8e-05 (inactive). Besides, in experiment [6], the slope was 0.00346 (inactive).

Turning to `COc1ccc(CCNc2oc(Cc3cccc4ccccc34)nc2C#N)cc1OC`, the cell count in experiment [1] is 718. Moreover, the inhibition is 13.9% (inactive) in experiment [1], 24.2% (inactive) in experiment [3], 17.3% (inactive) in experiment [7] and 6.78% (inactive) in experiment [8]. The inhibition of aggregation in experiment [2] is 8.4% (inactive). The nuclei count was found to be 81.2% in experiment [2] and 88.7% in experiment [3]. Moreover, the fluorescence slope in experiment [4] was -0.396 (inactive). Further, the NADPH fluorescence slope in experiment [5] is -8.6e-06 (inactive). For the same compound, the slope in experiment [6] was 0.00516 (inactive).

As for `CCn1cc(C2=NOC(C(=O)Nc3c(C)nn(Cc4ccc(F)cc4)c3C)C2)c(C)n1` (centres undefined), the cell count in experiment [1] was 766. Besides, the inhibition in experiment [1] was -12.2% (inactive); in experiment [3] it was -34.2% (inactive); in experiment [7], 12.3% (inactive); in experiment [8] it was 11.4% (inactive). Besides, the inhibition of aggregation in experiment [2] was -18.1% (inactive). Moreover, the nuclei count in experiment [2] turned out to be 105%; in experiment [3], 94.7%. Besides, the fluorescence slope in experiment [4] is -0.581 (inactive). The NADPH fluorescence slope in experiment [5] was -2.9e-05 (inactive). Besides, the slope in experiment [6] was 0.00617 (inactive).

Regarding `CC(C)(C)c1ccc2c(c1)OCC(C(=O)O)O2` (centres undefined), the cell count in experiment [1] was 448. The inhibition in experiment [1] was 2% (inactive); in experiment [3], 14.6% (inactive); in experiment [7], -8.63% (inactive); in experiment [8] it was 4.32% (inactive). Further, the inhibition of aggregation in experiment [2] was -7.2% (inactive). Further, the nuclei count in experiment [2] was 110%; in experiment [3], 90.7%. In experiment [4], the fluorescence slope is -0.547 (inactive). The NADPH fluorescence slope in experiment [5] was 5.5e-05 (inactive). Besides, the slope in experiment [6] was 0.00589 (inactive).

For the compound `CCOC(=O)CSc1nn(C)c(=S)s1`, the cell count in experiment [1] was found to be 723. Besides, the inhibition in experiment [1] was 0.6% (inactive); in experiment [3] it was -19.1% (inactive); in experiment [7], 3.99% (inactive); in experiment [8], 21.1% (inactive). Moreover, the inhibition of aggregation in experiment [2] is -4.4% (inactive). Moreover, the nuclei count in experiment [2] came to 108%; in experiment [3], 104%. For the same compound, in experiment [4], the fluorescence slope was -0.573 (inactive). For the same compound, the NADPH fluorescence slope in experiment [5] was -1.7e-05 (inactive). In addition, the slope in experiment [6] was 0.00733 (inactive).

Regarding `O=C(CCC(=O)N(c1cccc(F)c1)C(C(=O)NC1CCCC1)c1ccncc1)Nc1cccnc1` (centres undefined), in experiment [1], the cell count is 465. Besides, the inhibition in experiment [1] was 0.6% (inactive); in experiment [3] it was -32.3% (inactive); in experiment [7] it was 18.8% (inactive); in experiment [8] it was 20.4% (inactive). Also, in experiment [2], the inhibition of aggregation was -8.2% (inactive). Also, the results for the nuclei count in experiment [2] and in experiment [3] were 70.3% and 108%, respectively. In addition, in experiment [4], the fluorescence slope was -0.5 (inactive). In experiment [5], the NADPH fluorescence slope was -3.7e-05 (inactive). In addition, the slope in experiment [6] was 0.00449 (inactive).

In the case of `COCCn1c(CN(Cc2ccccc2)Cc2ccccc2)nc2c1c(=O)n(C)c(=O)n2C`, the cell count in experiment [1] worked out at 633. For the same compound, the inhibition in experiment [1] is -19% (inactive); in experiment [3], -48.5% (inactive); in experiment [7], 18.4% (inactive); in experiment [8], 23.3% (inactive). The inhibition of aggregation in experiment [2] is -10.5% (inactive). The nuclei count turned out to be 100% in experiment [2] and 115% in experiment [3]. Besides, the fluorescence slope in experiment [4] was -0.56 (inactive). Besides, the NADPH fluorescence slope in experiment [5] is 6.1e-06 (inactive). In experiment [6], the slope was 0.00386 (inactive).

As for `CC(=O)NCc1ccc(C(=O)CSc2nnc(-c3ccncc3)n2Cc2ccccc2)o1`, in experiment [1], the cell count turned out to be 461. Besides, the inhibition in experiment [1] was -1.1% (inactive); in experiment [3] it was -25.7% (inactive); in experiment [7], 12.6% (inactive); in experiment [8] it was 20.5% (inactive). Further, in experiment [2], the inhibition of aggregation was 16.2% (inactive). The nuclei count in experiment [2] is 96%; in experiment [3], 127%. For the same compound, the fluorescence slope in experiment [4] was -0.59 (inactive). Besides, the NADPH fluorescence slope in experiment [5] was -5.8e-05 (inactive). The slope in experiment [6] was 0.00604 (inactive).

On to `CCOC(=O)Cc1csc(NC(=O)CSc2nnc(-c3ccncc3)n2Cc2ccco2)n1`, for which the cell count in experiment [1] is 516. Further, the inhibition is -12.9% (inactive) in experiment [1], -61.4% (inactive) in experiment [3], 10.4% (inactive) in experiment [7] and 10.6% (inactive) in experiment [8]. In experiment [2], the inhibition of aggregation was 14.5% (inactive). In addition, the nuclei count in experiment [2] turned out to be 97.6%; in experiment [3], 122%. Also, the fluorescence slope in experiment [4] was -0.595 (inactive). For the same compound, in experiment [5], the NADPH fluorescence slope was -6.1e-05 (inactive). Also, in experiment [6], the slope was 0.0058 (inactive).

With `Cc1c(C(=O)NCc2ccoc2)oc2ccc3c(c12)C(=O)CC(C)(C)O3`, the cell count in experiment [1] was 214. Also, the inhibition in experiment [1] was 7.4% (inactive); in experiment [3], 7.9% (inactive); in experiment [7], -46% (inactive); in experiment [8], -231% (inactive). The inhibition of aggregation in experiment [2] was -2.1% (inactive). Besides, the nuclei count in experiment [2] came to 78.2%; in experiment [3], 103%. In addition, the fluorescence slope in experiment [4] was -0.531 (inactive). Moreover, the NADPH fluorescence slope in experiment [5] is 1.8e-05 (inactive). Moreover, the slope in experiment [6] was 0.00522 (inactive).

With `Cn1cccc1Cc1nnc(SCC(N)=O)n1-c1ccc(F)cc1`, the cell count in experiment [1] is 845. Also, the inhibition in experiment [1] is 4.6% (inactive); in experiment [3], -106% (inactive); in experiment [7], 10.4% (inactive); in experiment [8], 24.3% (inactive). Moreover, in experiment [2], the inhibition of aggregation was 15.1% (inactive). Moreover, the nuclei count worked out at 102% in experiment [2] and 125% in experiment [3]. Besides, the fluorescence slope in experiment [4] is -0.569 (inactive). The NADPH fluorescence slope in experiment [5] is -3.1e-05 (inactive). In addition, the slope in experiment [6] is 0.00615 (inactive).

With `CCOc1ccc(NCCC(=O)c2ccc3c(c2)OCO3)cc1`, in experiment [1], the cell count stood at 624. The inhibition is -5.4% (inactive) in experiment [1], 0% (inactive) in experiment [3], 2.87% (inactive) in experiment [7] and 12.5% (inactive) in experiment [8]. For the same compound, the inhibition of aggregation in experiment [2] is 29.9% (inactive). Further, the nuclei count is 96.9% in experiment [2] and 103% in experiment [3]. Besides, in experiment [4], the fluorescence slope was -0.326 (inactive). Also, the NADPH fluorescence slope in experiment [5] is 8.4e-06 (inactive). For the same compound, the slope in experiment [6] was 0.00304 (inactive).

As for `O=C(NCC1COc2ccccc2O1)c1ccc(NC(=O)c2ccco2)cc1` (centres undefined), the cell count in experiment [1] came to 752. Further, the inhibition in experiment [1] was -3.6% (inactive); in experiment [3], -120% (inactive); in experiment [7], 7.34% (inactive); in experiment [8], 20% (inactive). In addition, the inhibition of aggregation in experiment [2] was 22.7% (inactive). Moreover, the nuclei count in experiment [2] stood at 106%; in experiment [3] it was 120%. In experiment [4], the fluorescence slope is -0.435 (inactive). The NADPH fluorescence slope in experiment [5] is -2.6e-05 (inactive). Further, in experiment [6], the slope was 0.00329 (inactive).
